Assay results reported in PubChem BioAssay (NCATS).
Results filed as inconclusive are left out. Where a call stands in place of a potency, no number is given. More than one record can exist for a structure, and the calls need not agree. Active and inactive are the calls of the source. Calls come from the whole dose curve; as a rule, active = well fitted inhibition curve with a large enough effect; inconclusive = small, poorly fitted or top-dose-only effect; inactive = no such curve, though single readings can be large or run the other way.

target: M-phase phosphoprotein 8 (Homo sapiens) (UniProt Q99549); test: qHTS Validation Assay for Inhibitors for MPP8 Chromodomain Interactions with Methylated Histone Tails (AID 488949); settings: AlphaScreen MPP8 binding to H3K9me3 peptide; series mostly up to 114 µM; note: nearly all actives have a fitted effect of over 55% in size
Description: As our understanding of epigenetics expands, it is becoming clear that players in this field are potential targets for drug development. This area of epigenetic therapy has established applications for the treatment of cancer and neurological diseases. We have been involved in this field for a number of years and have performed high-throughput screens to identify the first small molecule inhibitors of protein methyltransferases. These methyltransferases target multiple substrates, and thus regulate many arms of an epigenetic pathway. The methylation of different substrates often generates docking sites for effector proteins that harbor binding domains (chromo, tudor, PHD, MBT and ANK repeats). It has been proposed that the binding sites generated for different proteins by these post-translational modifcations mediate downstream effects on chromatin. Consistent with this theory, di- and tri-methylation of histone H3K9 facilitates the binding of heterochromatin protein HP1. The HP1 protein harbors a chromodomain that is responsible for the methyl-dependent interaction between HP1 and lysine 9 of histone H3. HP1 was first described in flies as a heterochromatin associated protein that can regulate gene silencing. It harbors a chromodomain that binds H3K9me3. In addition, it harbors a chromoshadow domain that interacts with a large number of proteins that are involved in heterochromatin formation and gene repression. There are three highly related HP1 isoforms. All three variants are associated with pericentric heterochromatin and it is not clear whether they have specific or redundant functions. MPP8 is also involved in the repression of gene in euchromatic regions (unpublished data) and like HP1 its chromodomain binds H3K9me3. MPP8 harbors an ankyrin repeat region that is likely involved in binding and recruiting interacting proteins with transcriptional repressive function, much like the chromoshadow domain of HP1 does. We hypothesize that by inhibiting specific protein-protein interactions we will be able to develop compounds that block a single arm of an epigenetic pathway. The specificity attained by blocking a single protein-protein interaction will be far greater than that attained by blocking the enzyme that regulates one of many interactions. Low-affinity protein-protein interactions (Kd in the single- to double-digit micromolar range) such as those discussed here have been very difficult to assay by traditional techniques such as fluorescence polarization or fluorescence resonance energy transfer. We have developed a sensitive chemiluminescence-based assay (Quinn, et al. 2009), which serves as the starting point for this project. The following is a validation assay to identify lead compounds that can block methyl-dependent protein-protein interactions (specifically MPP8), which can be used as probes to analyze these methyl-driven interactions and perhaps even developed into targeted epigenetic therapies. Assay Provider: Mark T. Bedford, MD Anderson Screening Center PI: Austin, C.P. Screening Center: NIH Chemical Genomics Center [NCGC]
To each well, 2 uL of MPP8 protein (final 50 nM) and 1 uL biotinylated histone peptide trimethylated at Lys9 [b-H3(1-18)K9me3] (final 50 nM) was added in 1x PBS buffer, pH 7.4, containing 0.01% Tween-20 using a nanoliter dispenser. Formation of a protein-peptide complex proceeded at room temperature for 30 min. A Kalypsys pin-tool was employed to transfer 23 nL of library compound solution in DMSO to each well. Aurintricarboxylic acid (ATA) was used as an intraplate control with a 12-point titration in duplicate. Following a 30 min incubation of the protein-peptide complex with compounds at room temperature, a mixture of 40 ug/mL each streptavidin-coated donor and nickel chelate acceptor AlphaScreen beads (final 10 ug/mL) was added in a 1 uL dispense for a final volume of 4 uL. Plates were incubated protected from the light for 30 min at room temperature. […]
Potency is the fitted concentration of half-maximal effect.

M-phase phosphoprotein 8 (Homo sapiens), sequence (Q99549 whole entry, looked up): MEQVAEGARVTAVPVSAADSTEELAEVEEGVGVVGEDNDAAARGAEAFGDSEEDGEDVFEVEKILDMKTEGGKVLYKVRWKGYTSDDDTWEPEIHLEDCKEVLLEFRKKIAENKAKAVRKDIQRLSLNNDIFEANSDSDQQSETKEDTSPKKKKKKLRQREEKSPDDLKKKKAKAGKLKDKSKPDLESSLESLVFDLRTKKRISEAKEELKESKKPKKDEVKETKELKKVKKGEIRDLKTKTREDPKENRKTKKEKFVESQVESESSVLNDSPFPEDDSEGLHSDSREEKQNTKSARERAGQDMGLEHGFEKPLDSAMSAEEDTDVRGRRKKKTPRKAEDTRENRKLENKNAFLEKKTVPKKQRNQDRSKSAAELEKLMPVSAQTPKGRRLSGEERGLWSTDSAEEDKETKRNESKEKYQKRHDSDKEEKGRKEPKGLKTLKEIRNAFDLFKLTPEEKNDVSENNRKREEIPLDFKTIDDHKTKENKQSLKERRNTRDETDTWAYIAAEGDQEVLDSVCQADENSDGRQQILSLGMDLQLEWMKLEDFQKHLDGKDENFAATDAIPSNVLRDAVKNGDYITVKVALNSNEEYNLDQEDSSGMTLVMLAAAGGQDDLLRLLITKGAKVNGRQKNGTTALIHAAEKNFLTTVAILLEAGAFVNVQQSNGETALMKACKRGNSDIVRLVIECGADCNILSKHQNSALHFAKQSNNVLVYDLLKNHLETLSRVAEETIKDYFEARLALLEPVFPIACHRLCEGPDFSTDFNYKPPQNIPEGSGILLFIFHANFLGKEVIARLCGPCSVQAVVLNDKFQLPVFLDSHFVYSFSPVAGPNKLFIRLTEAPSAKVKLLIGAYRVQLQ

| Structure (SMILES) | Potency |
| --- | --- |
| C/C=C(/C)C(=O)O[C@H]1C(C)=C2C([C@@H]1OC(=O)CCCCCCC)[C@@](C)(OC(C)=O)C[C@@H](OC(=O)CCC)[C@@]1(O)[C@H]2OC(=O)[C@@]1(C)O (stereo not given in full) | inactive |
| C[C@H]1OC[C@@H](C[N+](C)(C)C)O1 | inactive |
| N.N.N.N.N.N.N.N.N.N.N.N.N.N.O.O.[Cl-].[Cl-].[Cl-].[Cl-].[Cl-].[Cl-].[Ru].[Ru].[Ru] | 10 µM (active) |
| CCN1C[C@]2(C)CC[C@H](O)[C@@]34[C@@H]5C[C@@H]6[C@@H](OC)C[C@@](O)(C5[C@H]6O)[C@@H](C[C@@H]23)[C@@H]14 | inactive |
| C=CCN1CC[C@@]2(C)c3cc(O)ccc3CC1[C@@H]2C | inactive |
| C[C@]12CC[C@@H](O)CC1CCC1C2CC[C@]2(C)C(=O)CC[C@@H]12 (stereo not given in full) | inactive |
| NNCc1cccc(O)c1 | inactive |
| Nc1ncnc2c1ncn2[C@@H]1O[C@H](COP(=O)(O)CP(=O)(O)OP(=O)(O)O)[C@H](O)[C@H]1O | inactive |
| CC(C)(O)C1C2OC(=O)C1[C@]1(O)C[C@H]3O[C@]34C(=O)O[C@H]2[C@]14C (stereo not given in full) (tested in a mixture with another compound) | inactive |
| CCCCN1C2CCC1CC(OC(c1ccc(F)cc1)c1ccc(F)cc1)C2 (stereo not given) | inactive |
| O=C(OC1CCN(CCCl)CC1)C(c1ccccc1)c1ccccc1 | inactive |
| CCCN1CCc2cccc3c2C1Cc1ccc(O)c(O)c1-3 (stereo not given) | 20 µM (active) |
| S=C(S)N1CCCC1 | inactive |
| COc1cc(OC)c(/C=C2/C(=O)Nc3ccccc32)c(OC)c1 | 12.6 µM (active) and inactive |
| C[C@@H]1O[C@@H](O[C@H]2C[C@@H](O)[C@]3(CO)[C@H]4[C@H](O)C[C@]5(C)[C@@H]([C@@H]6COC(=O)C6)CC[C@]5(O)[C@@H]4CC[C@]3(O)C2)[C@H](O)[C@H](O)[C@H]1O | inactive |
| CCC(CO)NC(=O)[C@@H]1C=C2c3cccc4[nH]cc(c34)C[C@H]2N(C)C1 (stereo not given in full) | inactive |
| COc1ccc2c(c1O)-c1cccc3c1C(C2)N(C)CC3 (stereo not given) | 44.7 µM (active) |
| CC[C@@H](CO)NC(=O)[C@H]1C=C2c3cccc4c3c(cn4C)C[C@H]2N(C)C1 | inactive |
| CCCN1CCC[C@@H](c2cccc(C#N)c2)C1 | inactive |
| CCCN1CCC[C@@H]2Cc3n[nH]cc3C[C@H]21 | inactive |

| Structure (SMILES) | Potency |
| --- | --- |
| COc1cc(C[C@@H](C)N)c(OC)cc1I | inactive |
| COc1cc(C=C(C#N)C#N)cc(O)c1O | 39.8 µM (active) |
| C[C@]12CC[C@H](O)CC1=CCC1C2CC[C@]2(C)C(=O)CC[C@@H]12 (stereo not given in full) | inactive |
| CCCN1CCCC(c2cccc(O)c2)C1 (stereo not given) | inactive |
| CCc1c(C(=O)OC)ncc2[nH]c3cc(OC)c(OC)cc3c12 | inactive |
| N#CC(=Cc1ccc(O)c(O)c1)C(N)=S | 44.7 µM (active) |
| C[N+]1(C)C2CC(OC(=O)C(CO)c3ccccc3)CC1C1OC12 (stereo not given) | inactive |
| CCCN1CCc2cc(O)cc3c2C1Cc1ccc(O)c(O)c1-3 (stereo not given) | 31.6 µM (active) |
| CCCN(CCC)C(=O)Cc1c(-c2ccc(Cl)cc2)nc2c(Cl)cc(Cl)cn12 | inactive |
| COc1ccc2c3c1O[C@H]1C(=O)CC[C@@]4(O)C(C2)N(CC2CC2)CCC314 (stereo not given in full) | inactive |
| CCCC[N+]1(C)C2CC(OC(=O)C(CO)c3ccccc3)CC1C1OC12 (stereo not given) | inactive |
| CN1CCC23CCCC[C@H]2C1Cc1ccc(O)cc13 (stereo not given in full) | inactive |
| NCC#Cc1ccccc1 | inactive |
| NC(Cn1ccc(=O)[nH]c1=O)C(=O)O (stereo not given) | inactive |
| CCNC(=O)[C@H]1O[C@@H](n2cnc3c(N)ncnc32)[C@H](O)[C@H]1O | inactive |
| COC(=O)C(N)CCCN=C(N)N[N+](=O)[O-] (stereo not given) | inactive |
| Oc1ccc2c3c1O[C@H]1[C@@H](O)CC[C@@]4(O)C(C2)N(CC2CCC2)CCC314 (stereo not given in full) | inactive |
| C[C@]12CC[C@H]3[C@@H](CCC4C[C@H](O)CC[C@@]43C)[C@@H]1CC[C@@H]2O (stereo not given in full) | inactive |
| CC1Cc2cc3c(cc2C(c2ccc(N)cc2)=NN1)OCO3 (stereo not given) | 56.2 µM (active) |
| Oc1cc2c(cc1O)[C@H]1c3ccccc3CNC1CC2 (stereo not given in full) | 25.1 µM (active) |
